Screening data as filed in PubChem BioAssay.
In the library only some 1.5% were active in any assay of this set; here they are far more common.
PV pol inh = poliovirus RdRp elongation inhibitors, primary screen, biochemical, fluorescence polarization, total intensity; poliovirus polymerase elongation; hits give low values; 150,000 tested, 0.66% active; AID 588519, 2011; Genome polyprotein (Poliovirus type 1 (strain Mahoney)), P03300; % elongation, % (compound at 16.7 µg/mL); in the data active = % elongation below about 90%
Mtb MenB inh = M. tuberculosis MenB inhibitors, primary screen, biochemical, absorbance; 1,4-dihydroxy-2-naphthoyl-CoA synthase (Mycobacterium tuberculosis (strain ATCC 25618 / …; MenB enzyme assay, absorbance read-out; inhibition, % (test concentration not listed); 100,000 tested, 0.43% active; AID 540299, 2011; in the data active = inhibition above about 21%, passing the limit was not always enough
Mtb MbtI inh = MbtI salicylate synthase inhibitors, primary screen, biochemical, fluorescence intensity; P9WFX0; purified MbtI enzyme, fluorescence intensity read-out; inhibition, % (concentration not given with the values); 100,000 tested, 0.89% active; in the data active = inhibition mostly above about 56%, no sharp cut-off; inactive = mostly below about 77%
Target sequence (P9WFX0 whole entry, looked up): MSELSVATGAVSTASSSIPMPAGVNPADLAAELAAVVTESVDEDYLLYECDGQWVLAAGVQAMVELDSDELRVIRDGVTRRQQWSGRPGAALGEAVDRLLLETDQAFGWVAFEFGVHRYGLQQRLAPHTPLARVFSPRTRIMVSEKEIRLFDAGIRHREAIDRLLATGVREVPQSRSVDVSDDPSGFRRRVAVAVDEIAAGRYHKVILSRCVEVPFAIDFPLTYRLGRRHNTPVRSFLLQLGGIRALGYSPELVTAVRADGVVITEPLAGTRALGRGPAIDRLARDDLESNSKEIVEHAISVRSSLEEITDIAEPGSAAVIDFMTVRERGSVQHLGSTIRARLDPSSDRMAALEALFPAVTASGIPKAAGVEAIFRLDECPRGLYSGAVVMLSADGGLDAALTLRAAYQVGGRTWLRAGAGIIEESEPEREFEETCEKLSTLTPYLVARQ
AID504770 = growth inhibition of E. coli YBA685, primary screen, V. cholerae RctB inhibitors. z-score (no concentration beside the values). E. coli YBA685 rctB-dependent plasmid, OD600 growth, 3 h; hits give low values. 130,000 tested, 0.27% active; in the data active = z-score below about -2, passing the limit was not always enough
* = called active by the depositor; i = inactive; . = no result shown; ! = repeats disagree.

SMILES | PV pol inh | Mtb MenB inh | Mtb MbtI inh | AID504770
Cc1ccc(NC(=O)COC(=O)C2=NC=CN3CCS(=O)(=O)N=C23)cc1 | 104 | -43 | -2 | -1.2
Oc1[nH]c2ccc(Br)cc2c1N=NC(=S)NCC1CCCO1 (configuration not stated) | 90* | -11 | 31 | 0
CC(C)N(Cc1nc(-c2ccccc2)no1)C(=O)C(c1ccccc1)c1ccccc1 | 100 | -44 | -4 | 0.2
CCCn1c(SCC(=O)c2ccc3c(c2)OCCO3)nnc1-c1ccco1 | 100 | -23 | 7 | -3.8*
Cc1ccc(C(=O)O)o1 | 101 | . | 10 | 1.5
O=C1CC(CSc2ccc(Cl)cc2)=NN1c1nc2ccccc2s1 | 103 | -50 | -6 | 0.4
N#Cc1cc2c([nH]c1=S)CCCC2 | 98 | -217 | 102* | -0.1
CC(C)N1CCCc2cc(CN)ccc21 | 31 | 29 | . | 0.3
Nc1n[nH]c2cc(=O)[nH]c(O)c12 | 5.0* | -44 | 5 | 1.5
Cc1cc(NCc2ccccc2)no1 | . | . | . | -0.65
O=S(=O)(c1ccc(N2CCC(CNc3nc4ccccc4s3)CC2)cc1)N1CCOCC1 | 103 | 39* | 43 | 1.6
COc1cc2c(cc1OC)C(C)N(C(=O)CN1C(=O)CCc3ccccc31)CC2 (configuration not stated) | 102 | -11 | -6 | -2.9*
O=C(CCN1c2ccccc2Sc2ccccc21)NC1=NCCS1 | 85* | -9 | -19 | 0.1
Cc1cc(Cl)ccc1OCCSc1nnc(-c2cccs2)o1 | 10* | . | . | .
O=C(COC(=O)c1ccc(Br)cc1)NCc1ccccc1 | 100 | . | -3 | -0.1
Cn1c(=S)[nH]c2cc(S(N)(=O)=O)ccc21 | 90* | -9 | 67 | 0.25
CC(C)(C)NS(=O)(=O)Nc1ccccc1 | 101 | 36* | 0 | 0.85
Cc1ccc(S(=O)(=O)N(Cc2ccccc2)CC(C)C(=O)O)cc1 (configuration not stated) | 103 | -53 | -6 | -0.15
CCOC(=O)c1ccc(NCC(=O)N2CCc3ccccc32)cc1 | 104 | . | -19 | 0.3
CC1Sc2nnc(Cc3ccc(Br)cc3)n2N=C1c1ccc(NS(C)(=O)=O)cc1 (configuration not stated) | 78* | -30 | 26 | -0.45
COc1ccc(-c2noc(=O)n2CCCC#N)cc1OC | 103 | 31* | 0 | 1.3
O=C(CSc1nc2c(oc3ccccc32)c(=O)n1C1CCCC1)Nc1nccs1 | 98 | 6 | -4 | 0.6
Cc1cc(C)n(N)c(=O)c1C#N | 100 | -29 | -17 | -0.25
Cc1cc(C)nc(SCCSc2nc(C)cc(C)n2)n1 | 100 | 34* | -11 | 0.25
COc1ccc(NC(=O)NCc2noc3ccc(C)cc23)c(OC)c1 | 102 | -6 | -9 | -0.1
SMILES | PV pol inh | Mtb MenB inh | Mtb MbtI inh | AID504770
CCCn1c(=O)n(C)c(=O)c2c3oc(=O)c(NC(=O)c4ccccc4)cc3[nH]c21 | 124 | -5 | -19 | -0.6
S=C(SCc1ncon1)N1CCOCC1 | 96 | -5 | 92* | -0.75
CCN(CC(=O)N1N=C(c2ccccc2)CC1c1ccc(OC)cc1)Cc1nc2ccccc2c(=O)[nH]1 (configuration not stated) | 105 | -28 | -5 | 0.25
Cc1ccc2c(c1Br)C(=C(C#N)C#N)C(=O)N2 | 84* | -53 | -124 | -0.3
c1csc(-c2csc3nc(CN4CCOCC4)nc(Sc4nnc(C5CC5)o4)c23)c1 | 102 | -17 | 0 | -0.25
FC(F)(F)c1ccccc1CN1CCN(CC2CC3C=CC2C3)CC1 (configuration not stated) | 48* | -2 | . | -0.55
CCOC(=O)C1=NN(c2ccccc2)C(=O)/C1=C\c1ccc(N(C)C)cc1 | 103 | -109 | 98* | 0.45
Oc1ccc(Cl)cc1Sc1cc(Cl)ccc1O | 107 | -36 | . | -7.1*
Cc1cc(NCCN2CCCCC2)c2ccc3ccccc3c2n1 | 69* | -1 | i | 1.1
COCC(=O)Nc1c(C(=O)Nc2ccc(C)c(C)c2)oc2ccccc12 | 100 | -4 | 18 | -0.3
O=C(Cn1cnc2c(nnn2-c2cccc(Cl)c2)c1=O)N1CCCc2ccccc21 | 99 | -9 | 7 | -0.65
CC(C)(C)C1=CC(C(C#N)C#N)c2ccccc2O1 (configuration not stated) | 100 | . | -15 | -2.1*
Cc1ccc(C(=O)CC(C(=O)O)N2CCN(C)CC2)cc1 (configuration not stated) | 104 | 31* | . | -1.3
O=c1[nH]c(-c2ccco2)nc2sc3c(c12)CCCC3 | 103 | . | i | -0.3
Cc1ccc(-c2nnc(-c3cc(C(=O)NN)c(C)nc3C)o2)cc1 | 104 | 8 | -27 | -0.1
O=C(c1ccc(F)cc1)N1CCc2ccccc2C1 | 85* | -16 | . | -0.55
CCn1c(CSc2ncccn2)nc2cc(C(=O)O)ccc21 | 86 | -23 | 8 | -0.2
N#CCSc1nc2ccc(Cl)cc2[nH]1 | 102 | 3 | 53* | -1.1
COc1ccccc1C1=NN(C(=S)Nc2ccccc2)C(c2ccco2)C1 (configuration not stated) | 101 | -38 | 73* | 0.1
O=C(O)C1Nc2c(I)cccc2C2C=CCC12 (configuration not stated) | 93 | -17 | 103* | -0.7
CCOc1ccc(CN(C2CC2)S(=O)(=O)c2ccc(S(=O)(=O)N(C)C)cc2)cc1 | 104 | 4 | -10 | -0.35
c1ccc(-c2nn3c(C4COc5ccccc5O4)nnc3s2)nc1 (configuration not stated) | 92 | -35 | 57* | -0.9
CC(C)C(=O)Nc1nnc(-c2ccccc2)s1 | 87* | -7 | . | 0.95
Cc1ccc(S(=O)(=O)c2[nH]c(-c3ccccc3)nc2SCCC(=O)O)cc1 | 110 | . | . | .
CC1Cc2ccccc2N1C(=O)c1ccc(Cl)cc1 (configuration not stated) | 103 | -27 | -8 | -1
SMILES | PV pol inh | Mtb MenB inh | Mtb MbtI inh | AID504770
S=c1nc(C2CC2)[nH]c2ccccc12 | 98 | 12 | 92* | 0
COc1ccc2c(c1)Cc1sc(NC(=O)c3cccc(F)c3)nc1-2 | 90 | . | . | .
CCc1nnc(NC(=O)C2CCCCC2)s1 | 101 | -19 | 100* | -0.65
CN(C)/C=C/C=C1\CCCC1=O | 93 | -163 | 4 | -0.35
COc1ccc(N=Cc2cc(Br)ccc2O)c(S(=O)(=O)N2CCOCC2)c1 | 101 | -13 | -10 | 0.25
COC(=O)c1c(-c2cccs2)csc1NC(=O)CN1CCOCC1 | 99 | -19 | -22 | -0.85
COc1ccc(C(=S)N2CCCC2)cc1OC | 101 | 1 | 6 | 0.15
CN(C)C(CNS(=O)(=O)c1ccc2c(c1)OCCO2)c1ccco1 (configuration not stated) | 96 | -13 | -30 | -1.4
CC(=O)n1c(=S)[nH]c2ccccc21 | 99 | 9 | 101* | 0.1
FC(F)(F)c1cc(C(F)(F)F)n2[nH]c(=S)nc2n1 | 98 | -103 | 96* | -0.3
CCN(CC)C(=O)CN1CCN(c2cccc(Cl)c2)CC1 | 102 | 33* | 0 | -0.1
CCOC(=O)c1sc(N(C)C(C)=O)nc1C | 99 | 39* | 19 | 0.8
CCOc1ccc(NC(=O)c2c(NC(=O)c3ccccc3Br)sc3c2CCC(C)C3)cc1 (configuration not stated) | 78* | . | . | .
COc1ccc(CCN2C(=O)C=CC2=O)cc1 | 102 | . | 93* | -0.25
c1ccc(CC(NCc2c[nH]c3ccccc23)c2ccccc2)cc1 (configuration not stated) | . | . | -11 | -3.1*
Cc1nnc2c(=O)n(-c3cccc(F)c3)ccn12 | 101 | -28 | 5 | -0.75
Cc1nn(Cc2ccc(C(=O)Sc3ccc(C(F)(F)F)cn3)o2)c(C)c1Br | 104 | 9 | 86* | 0.55
N#Cc1c(NCSCc2ccccc2)sc2c1CCCCC2 | 69* | -12 | . | -0.15
COc1ccc(CNC(=O)Nc2cn(CC(C)C)c(=O)c3ccccc23)c(OC)c1 | -10* | . | . | .
